Source: PubChem BioAssay (NCATS)
Records with an inconclusive call do not appear. The source made the active and inactive calls. Unless noted, calls follow the shape of the full dose curve.

Columns and labels:
[1] = qHTS for Inhibitors of the Functional Ribonucleoprotein Complex (vRNP) of Lassa (LASV) Arenavirus: LASV Primary Screen - GLuc reporter signal (AID 1347082; calls by dose curve; tested in HEK293 reporter line; also: nearly all actives have a fitted effect of over 60% in size); conditions: LASV minigenome vRNP, Gaussia luciferase reporter; series mostly up to 57.5 µM
[2] = qHTS for Inhibitors of the Functional Ribonucleoprotein Complex (vRNP) of Lassa (LASV) Arenavirus: Viability assay - alamar blue signal for LASV Primary Screen (AID 1347083; calls by dose curve; tested in HEK293 reporter line; also: nearly all actives have a fitted effect of over 80% in size); conditions: cell viability, alamar blue fluorescence (LASV minigenome counter-screen); series mostly up to 57.5 µM
[3] = qHTS for Inhibitors of the Functional Ribonucleoprotein Complex (vRNP) of Lymphocytic Choriomeningitis Arenaviruses (LCMV): Viability assay - alamar blue signal for LCMV Primary Screen (AID 1347085; calls by dose curve; tested in HEK293 reporter line; also: nearly all actives have a fitted effect of over 80% in size); conditions: alamar blue viability counter-screen, LCMV vRNP screen cells; series mostly up to 57.5 µM
[4] = target: Nucleoprotein (Lymphocytic choriomeningitis virus (strain Armstrong)) (UniProt P09992); experiment: qHTS for Inhibitors of the Functional Ribonucleoprotein Complex (vRNP) of Lymphocytic Choriomeningitis Arenaviruses (LCMV): LCMV Primary Screen - GLuc reporter signal (AID 1347086); conditions: LCMV minigenome vRNP cell assay, Gaussia luciferase reporter; series mostly up to 57.5 µM; also: nearly all actives have a fitted effect of over 70% in size

Measured: Potency

Sequence of Nucleoprotein (Lymphocytic choriomeningitis virus (strain Armstrong)) (P09992 whole entry, looked up): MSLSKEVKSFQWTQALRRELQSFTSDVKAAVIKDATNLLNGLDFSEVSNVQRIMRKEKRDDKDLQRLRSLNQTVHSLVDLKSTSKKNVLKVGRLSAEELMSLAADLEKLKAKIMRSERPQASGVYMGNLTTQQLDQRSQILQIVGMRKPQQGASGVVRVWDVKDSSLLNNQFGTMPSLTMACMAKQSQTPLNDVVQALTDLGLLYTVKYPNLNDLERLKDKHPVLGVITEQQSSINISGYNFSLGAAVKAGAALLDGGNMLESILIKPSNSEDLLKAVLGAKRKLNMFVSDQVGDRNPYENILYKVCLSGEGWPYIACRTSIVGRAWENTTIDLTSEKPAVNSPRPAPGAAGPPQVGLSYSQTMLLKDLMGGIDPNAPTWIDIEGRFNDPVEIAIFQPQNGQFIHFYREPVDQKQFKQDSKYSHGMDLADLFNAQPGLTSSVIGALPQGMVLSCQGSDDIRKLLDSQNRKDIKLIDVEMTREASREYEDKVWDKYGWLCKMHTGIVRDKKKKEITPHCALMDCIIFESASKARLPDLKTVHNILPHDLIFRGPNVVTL

Nc1nc(=O)n([C@@H]2O[C@H](CO)[C@@H](O)[C@@H]2F)cc1I
inactive: all assays above

CN1CCN(c2c(F)cc3c(=O)c(C(=O)O)cn(CCF)c3c2F)CC1
inactive: all assays above

CC(C)C[C@@H](N)C(=O)O
inactive: all assays above

Cc1ccc(C(C)OC(=O)C2(C)CCC(C(=O)O)C2(C)C)cc1 (stereo not given)
inactive: all assays above

CCCCC1C(=O)N(c2ccccc2)N(c2ccc(O)cc2)C1=O (stereo not given)
inactive: all assays above

CC(=O)OCC1=C(C(=O)O)N2C(=O)[C@@H](NC(=O)CSc3ccncc3)[C@H]2SC1
inactive: all assays above

NC[C@H]1O[C@H](O[C@H]2[C@H](O)[C@@H](O[C@H]3O[C@H](CO)[C@@H](O)[C@H](N)[C@H]3O)[C@H](N)C[C@@H]2N)[C@H](N)[C@@H](O)[C@@H]1O
inactive: all assays above

Clc1ccc(Cn2c(CN3CCCC3)nc3ccccc32)cc1
inactive: all assays above

CC(C)(C)CC(C)(C)c1ccc(O)c(Cc2ccc(Cl)cc2Cl)c1
inactive: all assays above

CC(C)(C)c1ccc(C(=O)CCCCl)cc1
inactive: all assays above

CN(C)[C@@H]1C(=O)C(C(=O)NCN2CCCC2)=C(O)[C@@]2(O)C(=O)C3=C(O)c4c(O)cccc4[C@@](C)(O)C3C[C@@H]12 (stereo not given in full)
inactive: all assays above

CCOC(=O)C(=O)CCc1ccccc1
inactive: all assays above

CC1(C)OC[C@@H](COC(=O)CCc2ccc(OC[C@@H](O)CNCCNC(=O)N3CCOCC3)cc2)O1
inactive: all assays above

OC(CN1CCC(Cc2ccc(F)cc2)CC1)c1ccc(Cl)cc1 (stereo not given)
inactive: all assays above

OCC(O)CS (stereo not given)
inactive: all assays above

CCCCCCCCCCOCC(O)CN (stereo not given)
inactive: all assays above

CCN(CC)C(=O)Nc1ccc(OCC(O)CNC(C)(C)C)c(C(C)=O)c1 (stereo not given)
inactive: all assays above

C[C@]12C=CC(=O)C=C1CC[C@H]1[C@@H]3C[C@@H](O)[C@](O)(C(=O)CO)[C@@]3(C)C[C@H](O)[C@@]12F
inactive: all assays above

Clc1ccccc1-c1nc(-c2ccncc2)no1
inactive: all assays above

CCOC(=O)Cn1cccc1-c1nc(-c2ccc(OC)cc2)c(-c2ccc(OC)cc2)s1
inactive: all assays above

O=C(Cn1ccnc1[N+](=O)[O-])NCCO
inactive: all assays above

CCOC(=O)c1cccc(N)c1
inactive: all assays above

CC[N+]1(CC)CCC(=C(c2ccccc2)c2ccccc2)C1C (stereo not given)
inactive: all assays above

Cc1cc(C)c(/C=C2\C(=O)Nc3ccccc32)[nH]1
inactive: all assays above

CCCCCC(N)=O
inactive: all assays above

C[C@]12CC[C@@H]3c4ccc(O)cc4CC[C@H]3[C@@H]1CCC2=O
inactive: all assays above

CCN(CC)CCNC(=O)c1cc(Br)c(N)cc1OC
inactive: all assays above

CC1(C)O[C@@H]2C[C@H]3[C@@H]4C[C@H](F)C5=CC(=O)C=C[C@]5(C)[C@H]4[C@@H](O)C[C@]3(C)[C@]2(C(=O)CO)O1
inactive: all assays above

O=c1[nH]sc2cc(Cl)ccc12
inactive: all assays above

NNC(=O)CP(=O)(c1ccccc1)c1ccccc1
inactive: all assays above

CN(CCCN1c2ccccc2CCc2ccccc21)CC(=O)c1ccc(Cl)cc1
inactive: all assays above

COc1ccc2[nH]c(S(=O)Cc3ncc(C)c(OC)c3C)nc2n1 (stereo not given)
inactive: all assays above

Cc1ccc(C(=O)Oc2ccc(C(O)CNC(C)(C)C)cc2OC(=O)c2ccc(C)cc2)cc1 (stereo not given)
inactive: all assays above

C[N+](C)(C)CCOC(=O)CCC(=O)OCC[N+](C)(C)C
inactive: all assays above

O=C(CCCN1CC=C(n2c(=O)[nH]c3ccccc32)CC1)c1ccc(F)cc1
inactive: all assays above

NC(=O)C1(N2CCCCC2)CCN(CCCC(=O)c2ccc(F)cc2)CC1
inactive: all assays above

Cc1ccc(O)c(-n2nc3ccccc3n2)c1
inactive: all assays above

CC[N+](CC)(CC(=O)Nc1c(C)cccc1C)Cc1ccccc1
inactive: all assays above

Cc1ncc(CSSCc2cnc(C)c(O)c2CO)c(CO)c1O
inactive: all assays above

CCOC(=O)C1=C[C@]2(CC)CCCN3CCc4c(n1c1ccccc41)[C@@H]32
inactive: all assays above

CCN(CC)CCOc1ccccc1C(=O)CCc1ccccc1
inactive: all assays above

C[C@]1(Cn2ccnn2)[C@H](C(=O)O)N2C(=O)C[C@H]2S1(=O)=O
inactive: all assays above

COC(=O)[C@@H](N)Cc1ccc(O)c(O)c1
inactive: all assays above

CCOC(=O)[C@@](C)(N)Cc1ccc(O)c(O)c1
inactive: all assays above

O=C(O)CCc1nc(-c2ccccc2)c(-c2ccccc2)o1
inactive: all assays above

Cn1cnc2c1c(=O)[nH]c(=O)n2C
inactive: all assays above

C[N+](C)(C)CC[N+]1(C)Cc2c(Cl)c(Cl)c(Cl)c(Cl)c2C1
inactive: all assays above

C#CC1(O)CC[C@H]2[C@@H]3CCC4=CCCC[C@@H]4[C@H]3CC[C@@]21C (stereo not given in full)
inactive: all assays above

CC(C)(Oc1ccc(CCNC(=O)c2ccc(Cl)cc2)cc1)C(=O)O
inactive: all assays above

Oc1cccc2[nH]ccc12
inactive: all assays above

CCCCc1cc2ccccc2c(OCCN(C)C)n1
inactive: all assays above

CCCOc1ccccc1-c1nc2n[nH]nc2c(=O)[nH]1
inactive: all assays above

CC(CC1c2ccccc2CCc2ccccc21)CN(C)C (stereo not given)
inactive: all assays above

CCC(CC)(CC(=O)Nc1cccc(/C=C/c2nc(C3CCC3)cs2)c1)C(=O)O
inactive: all assays above

CCc1cccc(N(C)C(N)=Nc2cccc3ccccc23)c1
inactive: all assays above
